Activity calls are given as the source filed them. The rule behind the calls is not given here.

The nature of the assay: Vero 76 cell cytotoxicity, dose response, cytotoxicity control, set 5 (AID 624069). The conditions noted are these: Vero 76 cells cytotoxicity; series mostly up to 25 µM.
For the compound `CCN1CCN(Cc2nc3ccccc3c(=O)n2-c2ccccc2F)CC1`, the outcome was inactive.

Turning to `CCN1CCN(Cc2nc3ccc([N+](=O)[O-])cc3c(=O)n2-c2ccc(F)cc2)CC1`, the result was inactive. Take `CCN1CCN(Cc2nc3ccc(C(F)(F)F)cc3c(=O)n2-c2ccccc2F)CC1`: the result was inactive.

For `CC(C)(C)OC(=O)N1CCN(Cc2nc3ccc([N+](=O)[O-])cc3c(=O)n2-c2ccccc2F)CC1`, the call was inactive.

As for `CN1CCN(Cc2nc3ccc([N+](=O)[O-])cc3c(=O)n2-c2ccccc2F)CC1`, the outcome was inactive. For `O=c1c2cc([N+](=O)[O-])ccc2nc(CN2CCNCC2)n1-c1ccccc1F`, the outcome was inactive. `CCN1CCN(Cc2nc3ccc([N+](=O)[O-])cc3c(=O)n2-c2cccc(F)c2)CC1`: the result was inactive.

Consider `CCN1CCN(Cc2nc3ccc([N+](=O)[O-])cc3c(=O)n2-c2ccccc2)CC1`, for which the compound was classed as inactive. `CCN1CCN(Cc2nc3ccc([N+](=O)[O-])cc3c(=O)n2-c2ccccc2F)CC1`: the result was inactive. For `O=C(NCc1ccco1)C1CCN(C(=O)c2cc3sccc3n2Cc2ccc(F)cc2)CC1`, the compound was called inactive.

These data come from PubChem BioAssay AID624069 (Southern Research Specialized Biocontainment Screening …, 2012).
